Hits are enriched below; roughly 9.2% of the tested compounds scored in any of these assays.
Rab9 prom act: activators of Rab9 promoter | Huh7 Rab9 promoter-luciferase reporter, luminescence, 24 h | Potency, µM (titrated, usually from 9.22 µM), hits mostly activators | AID 485297 | actives 2.8% (n = 320,000); note: nearly all actives have a fitted effect of over 60% in size
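Quantitative HTS format; Huh7 Rab9-luciferase reporter cells (1500/well) receive compound 2 h post-plating, incubate 24 h at 37 °C, then get luciferase reagent for 10 min before luminescence reading.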
SMN2 splice enh: SMN2 splice variant enhancement; HEK293 SMN2-luciferase splicing reporter, luminescence, 30-36 h; Potency, µM (titrated, usually from 46.1 µM), usual class: activators; actives 2.8% (n = 210,000); note: nearly all actives have a fitted effect of over 55% in size
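qHTS luciferase splicing reporter: luminescence rises when SMN2 exon 7 is included in transfected HEK293 cells. Compound exposure lasted 30-36 h at 37C, with 4.5 mM final sodium butyrate as control, followed by a ONE-Glo read.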
NPC1 promoter act: NPC1 promoter activation; Huh7 NPC1 promoter luciferase reporter, 24 h; Potency, µM (series often up to 9.22 µM), usual class: activators; actives 2.4% (n = 320,000); note: nearly all actives have a fitted effect of over 60% in size
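NPC1 promoter–luciferase Huh7 cells; 24 h compound; luminescence.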
FLuc modulator: counter-screen for miR-21 project: firefly luciferase inhibitors or activators | purified FLuc, Km substrates, luminescence inhibition | Potency, µM (top dose mostly 57.5 µM), most hits filed as inhibitors | actives 6.9% (n = 360,000); note: nearly all actives have a fitted effect of over 55% in size
Target sequence (P08659 whole entry, looked up): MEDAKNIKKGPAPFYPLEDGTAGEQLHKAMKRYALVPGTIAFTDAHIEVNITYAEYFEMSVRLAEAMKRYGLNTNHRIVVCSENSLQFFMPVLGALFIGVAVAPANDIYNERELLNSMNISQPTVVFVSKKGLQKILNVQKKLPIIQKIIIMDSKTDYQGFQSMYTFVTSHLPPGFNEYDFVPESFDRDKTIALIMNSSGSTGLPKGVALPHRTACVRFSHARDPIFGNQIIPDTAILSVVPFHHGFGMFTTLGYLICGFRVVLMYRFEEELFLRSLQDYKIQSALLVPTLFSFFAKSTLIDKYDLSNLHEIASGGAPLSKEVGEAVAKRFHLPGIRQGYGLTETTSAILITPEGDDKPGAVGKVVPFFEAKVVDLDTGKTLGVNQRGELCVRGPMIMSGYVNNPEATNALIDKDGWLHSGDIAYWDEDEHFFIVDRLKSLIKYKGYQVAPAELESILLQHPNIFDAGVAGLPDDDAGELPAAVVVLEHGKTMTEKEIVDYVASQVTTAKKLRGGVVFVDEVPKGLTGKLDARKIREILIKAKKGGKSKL
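Biochemical qHTS of compounds, final roughly 60 µM downward over six points, against 10 nM purified firefly luciferase using Km concentrations of substrates (10 uM D-luciferin, 10 uM ATP) in Tris acetate pH 7.5 buffer; luminescence output.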
ELG1 genotoxic: inducers of genotoxicity in HEK293T ELG1-luciferase cells | actives 1.3% (n = 330,000) | Potency, µM (top dose mostly 46 µM), actives largely listed as activators | HEK293T ELG1-luciferase reporter, luminescence, 16 h; note: nearly all actives have a fitted effect of over 60% in size
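Luminescence read-out: rising ELG1-luciferase signal, reflecting elevated ELG1 protein under genetic stress, flags genotoxic compounds. Cells were treated for 16 hr at 37 °C before ONE-Glo detection.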
ELG1 DNA repair: ELG1-dependent DNA repair inhibition | Potency, µM (doses to about 46.1 µM), actives largely listed as inhibitors | actives 2.3% (n = 330,000) | HEK293T ELG1-luciferase reporter, luminescence, 16 h; DNA damage induced by 5-fluorouridine; note: nearly all actives have a fitted effect of over 55% in size
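Cells (2,000 per well) received 5-fluorouridine plus test compound or DMSO and were incubated 16 hr at 37 °C, 5% CO2. Luciferase activity was read by luminescence 30 min after ONE-Glo addition; signal suppression marked inhibition of damage-induced ELG1 function.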
Numbers stand for hits; . = inactive; ? = inconclusive; / = not tested or not shown; [ ] = dose if it differs, or a comment. Calls come from the whole dose curve; as a rule, active = well fitted curve in the direction sought with a large enough effect; inconclusive = small, poorly fitted or top-dose-only effect, or another doubt; inactive = no such curve, though single readings can be large; an effect the other way counts as inactive or inconclusive.

SMILES	Rab9 prom act	SMN2 splice enh	NPC1 promoter act	FLuc modulator	ELG1 genotoxic	ELG1 DNA repair
COc1cc(C(=O)Nc2sc3c(c2C(N)=O)CCC(C)C3)cc(OC)c1OC (stereo unspecified)	/	.	/	.	/	/
CCn1c(SCC(=O)Nc2nc(-c3ccc(C)cc3)cs2)nnc1-c1ccccc1	.	.	.	23.9µM	.	25.9µM
Cc1nn2c(NCc3ccccn3)cc(C(C)C)nc2c1-c1ccccc1	.	/	.	.	.	?
CNC(=O)c1c(Br)cnn1-c1ccc(C)cc1	3.2µM	/	2.8µM	7.6µM	?	?
Cc1ccc(NC(=O)CCc2c(C)nn(-c3ccc(N4CCOCC4)nn3)c2C)cc1	.	/	.	?	.	.
CCc1ccc(N(C(=O)CCC(=O)Nc2cc(C)on2)C(C(=O)NC(C)(C)C)c2ccc(OC)cc2)cc1 (stereo unspecified)	.	/	.	23.9µM	.	.
Cc1ccc(O)c(NC(=O)c2ccc3c(c2)C(=O)N(Cc2cccnc2)C3=O)c1	.	/	.	1.9µM	.	.
COc1cc2c(C#N)c(N3CCOCC3)nc(N)c2c(N)n1	.	.	.	?	.	.
COc1ccc(/C=N/NC(=O)c2ccc3nc[nH]c3c2)c(OC)c1	.	/	.	16.9µM	.	.
COC(=O)c1sc(-c2ccc(Cl)cc2)cc1NC(=O)/C=C/C(=O)O	.	/	.	9.5µM	.	.
CN1CC(=O)N(CC(=O)Nc2cc(Cl)cc(Cl)c2)C1=O	.	.	.	.	.	.
CCCCCC(=O)Nc1cccc(S(=O)(=O)NC2=NCCC2)c1	.	/	.	.	.	.
O=C(OCC(=O)N1CCc2ccccc2C1)c1cccs1	.	.	.	11µM	.	.
CCC(C(=O)NCCCN1CCCC1=O)n1c2ccccc2c2nc(=O)cc(C)n21 (stereo unspecified)	.	/	.	.	.	?
COCCN(Cc1cc2cc(C)ccc2n2nnnc12)C(=S)Nc1ccc(C)cc1	.	.	.	.	.	16.4µM
Cc1ccc(C(=O)N2CC(C)OC(C)C2)cc1S(=O)(=O)N1CCCCC1 (stereo unspecified)	.	/	.	.	.	.
O=C(c1cccc(Cl)c1)C1CCCN(Cc2ccc(N3CCNC3=O)cc2)C1 (stereo unspecified)	.	.	.	.	.	?
COc1ccc(NC(=O)c2cc(-c3cccc(OC)c3)on2)cc1	.	.	.	.	.	?
COc1cccc(CC2(CO)CCCN(Cc3c(C)cc(C)cc3-n3cccn3)C2)c1 (stereo unspecified)	.	/	.	.	.	.
CC(C)NC(=O)N1CCCC2(CCN(C(=O)c3ccncc3)CC2)C1	/	.	/	/	/	/
COC(=O)c1ccc(C(NC(=O)OCc2ccccc2)/C(=C/[C@@H](C)C(=O)NCc2cccnc2)c2cccnc2)cc1 (stereo partly specified)	/	.	/	/	/	/
CCCn1nnc(NC(=O)/C=C/c2cc(Br)ccc2OC)n1	.	.	.	.	.	.
C=CCN=C1NN=C(c2ccc3c(c2)OCCO3)CS1	0.45µM	.	1µM	0.67µM	0.58µM	?
CCc1ccc2nc(N3CCN(C(=O)c4ccco4)CC3)sc2c1	/	/	/	10.7µM	/	/
Cc1cc(S(=O)(=O)Nc2ccc3c(c2)n(C)c(=O)n3C)ccc1F	.	.	.	.	?	.
SMILES	Rab9 prom act	SMN2 splice enh	NPC1 promoter act	FLuc modulator	ELG1 genotoxic	ELG1 DNA repair
O=C(NCCc1ccccc1)C(=O)NC1CCCCC1	3.16µM	.	3.55µM	.[2.3 µM]	.	?
Cc1ccccc1-c1noc(-c2ccccc2C(=O)NCc2ccco2)n1	.	/	.	?	.	?
N/C(=N\OC(=O)/C=C/c1ccccc1)c1ccccc1	?	/	?	1.5µM	8.2µM	?
Cc1ccc(-n2c(=O)c3c(C)c(C(=O)N(C)C)sc3n(CC(=O)C(C)(C)C)c2=O)cc1C	/	/	/	.	/	/
CN1CCN(CCNC(=O)Cn2c(=O)c3cccn3c3ccc(F)cc32)CC1	.	/	.	.	.	.
CCOc1ccc(OCc2ccc(C(=O)O)o2)cc1	0.282µM	0.891µM	?	3.38µM	?	?
CCOC(=O)c1sc(NC(=S)NC(=O)c2ccccc2)nc1C	.	?	.	?	?	?
COc1ccc(C2CC2/C(C)=N/OC(=O)C2CC2)cc1 (stereo unspecified)	.	.	.	.	.	.
COc1ccc(C2CC(C(F)(F)F)n3nc(C(=O)Nc4ccc5c(c4)OCO5)cc3N2)cc1 (stereo unspecified)	.	.	.	.	.	23.1µM
Cc1cc(Br)ccc1NC(=O)COc1cc(=O)n(C)c2ccccc12	/	.	/	.	/	/
Cc1coc2cc3oc(=O)c(CCC(=O)N4C[C@H]5C[C@@H](C4)c4cccc(=O)n4C5)c(C)c3cc12	.	/	.	.	.	.
CN(CC(=O)O)Cc1nc2ccccc2[nH]1	.	.	.	21µM	?	?
O=C(NCc1cccs1)c1cc(-c2cccs2)on1	3.55µM	?	3.55µM	?	?	?
COc1ccc(CN(C(=O)c2snc(C(N)=O)c2N)C(C(=O)NC2CCCC2)c2cc(OC)ccc2OC)cc1 (stereo unspecified)	.	/	.	.	.	?
Cc1cc(C)cc(NC(=S)N2CCC(NC(=O)c3ccco3)CC2)c1	.	/	.	.	.	.
O=C(Nc1ccccc1OC(F)F)c1cc2c(s1)CCC2	.	.	.	21.3µM	.	?
O=C(CN1C(=O)/C(=C/c2cccc(Cl)c2)SC1=S)NC1C=CS(=O)(=O)C1 (stereo unspecified)	.	/	.	2.7µM	.	.
CCCNC(=O)c1c(N)n(-c2ccc3c(c2)OCO3)c2nc3ccccc3nc12	.	.	.	.	?	.
Cc1cc(C)cc(C(=O)Nc2ccc(N3CCCC3)cc2)c1	1µM	8.91µM	2.24µM	1.9µM	?	?
C=C(C)CSc1cc(C)nc2c(-c3ccccc3)c(C)nn12	.	/	.	?	.	?
C=CC(=O)Nc1sc2c(c1C(N)=O)CCCC2	.	/	.	?	.	?
COc1cccc(Sc2nc(-c3ccccc3)ncc2S(C)(=O)=O)c1	.	/	.	16.9µM	.	?
COc1ccc([N+](=O)[O-])cc1CSc1nnc(NC(C)=O)s1	.	.	.	.	.	.
CCn1c(SCC(=O)Nc2nccs2)nnc1-c1ccc(C)cc1	.	.	.	.	.	.
COc1cc2sc(-c3ccc(S(C)(=O)=O)cc3)c(C(=O)NCc3ccc(C)o3)c2cc1OC	/	/	/	/	.	18µM
SMILES	Rab9 prom act	SMN2 splice enh	NPC1 promoter act	FLuc modulator	ELG1 genotoxic	ELG1 DNA repair
O=C(OCC(=O)N1CCc2ccccc2C1)c1cccnc1Cl	?	.	.	15µM	?	?
O=C(c1ccccc1)c1coc2ccc(O)c(Cl)c12	.	.	.	?	?	?
O=C(NNC(=O)c1csc(-c2cccnc2)n1)c1ccccc1	.	/	.	?	.	.
CC1CCN(C(=O)c2cc(-c3ccc(Br)cc3)on2)CC1	/	.	/	4.8µM	/	/
CC(=O)Nc1cccc(NC(=O)CSc2nccn2Cc2ccco2)c1	.	/	.	.	.	.
CN(c1ccc(O)cc1)c1nc(-c2cccs2)cs1	.	/	.	.	.	?
CC(C)(C)OC(=O)NCc1ccc(CNC(=O)c2nc[nH]c2C(=O)NCc2ccccc2)cc1	.	/	.	.	.	?
CCOC(=O)C1CCN(C(=O)COc2ccc(C(=O)c3ccccc3)cc2)CC1	/	/	/	/	.	?
CCCCOc1ccc(CSCCN=C(N)N)cc1	.	/	.	21µM	15µM	?

Source: PubChem BioAssay (National Center for Advancing Translational Sciences (NCATS))
